# A selection: hits, their analogues and other compounds. The true share with any hit is near 3.8%.
# GLS inhibitor = inhibitors of human glutaminase (GLS). Potency, µM (doses to about 45.5 µM), for inactives: at the highest dose activity change, negative = inhibition, most hits filed as inhibitors. O94925. GLS enzymatic activity, qHTS titration. 410,000 compounds, 0.21% hits
#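 hKGA in 45 mM KH2PO4 (pH 8.2), 0.02% Tween-20 with compound, then 1mM L-Glutamine (stock as added) plus glutamate oxidase/HRP/Amplex red coupling mix. Fluorescence read initially and after 30 min at RT; signal change reflects glutamate formation.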
# Sfp inh = blocks B. subtilis Sfp PPTase activity; Potency, µM, for inactives: largest response in the series, negative = inhibition, most hits filed as inhibitors; AID 1490; Biochemical Sfp PPTase activity, qHTS; 310,000 compounds, 3.5% hits; Q9F4F7;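 also: the enzyme is Sfp with the accession as filed and its product quenches rhodamine fluorescence; 0% = enzyme reaction without inhibitor and -100% = no enzyme wells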
#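 Compounds were incubated with enzyme (final 15 nM) for 15 min at room temperature before substrate addition started the reaction. Fluorescence at 525 nm excitation, 598 nm emission was recorded immediately and after 30 minutes.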
# VDR inhibitor = inhibitors of human vitamin D receptor. VDR-SRC2-3 peptide fluorescence polarization, 2 h. Potency, µM, without a hit: max response, negative = inhibition, actives largely listed as inhibitors. P11473. 400,000 compounds, 0.93% hits
# Target sequence (P11473 whole entry, looked up): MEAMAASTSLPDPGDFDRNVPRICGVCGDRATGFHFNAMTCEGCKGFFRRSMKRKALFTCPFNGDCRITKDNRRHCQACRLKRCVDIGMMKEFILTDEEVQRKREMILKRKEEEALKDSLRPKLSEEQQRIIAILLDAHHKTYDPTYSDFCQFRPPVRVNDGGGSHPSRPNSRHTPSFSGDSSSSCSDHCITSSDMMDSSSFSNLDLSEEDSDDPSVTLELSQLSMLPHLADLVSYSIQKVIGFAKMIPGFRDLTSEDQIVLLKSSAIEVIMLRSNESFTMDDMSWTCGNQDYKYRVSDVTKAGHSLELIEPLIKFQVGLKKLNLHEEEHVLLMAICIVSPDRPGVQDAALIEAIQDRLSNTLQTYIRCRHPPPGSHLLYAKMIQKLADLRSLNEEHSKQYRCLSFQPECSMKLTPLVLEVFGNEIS
#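 Signal is fluorescence polarization, reporting how far test compounds block the interaction of VDR with the SRC2-3 coregulator peptide after a 2 h room-temperature incubation.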
# TrxR1 substrate = substrates of rat thioredoxin reductase 1; 390,000 compounds, 0.01% hits; Potency, µM (highest dose often 114 µM), for the others: top-dose activity change, negative = substrate turnover; purified TrxR1 substrate turnover, NADPH consumption readout; AID 588456; also: nearly all actives have a fitted effect of over 50% in size
#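 Rat TrxR1, dispensed at 90 nM, was prereduced with 400 uM NADPH (final) for 5 min at ~22 deg C, then incubated with compound 15 min before 400 uM selenite. A first-read NADPH fluorescence drop versus no-compound background flagged substrates.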
# KAT2A inh = blocks human GCN5L2 histone acetyltransferase. Q92830. AID 504327. 390,000 compounds, 0.21% hits. Potency, µM (doses to about 58.9 µM), inactives show top-dose activity change, negative = inhibition, most hits filed as inhibitors. GCN5L2 HAT assay, ThioGlo1 CoA-SH fluorescence
#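 Fluorescence readout, Ex340nm/Em540nm: ThioGlo1 (50uM final) reacts with free CoA thiol released as 20nM GCN5L2 acetylates H3(1-25) peptide (75uM) using acetyl-CoA (70uM). Compound and enzyme sat 15 min beforehand; 20 min room-temperature reaction.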
# rTrxR1 inhibitor = rat TrxR1 inhibition; Potency, µM (highest dose often 114 µM), without a hit: at the highest dose activity change, negative = inhibition, actives largely listed as inhibitors; recombinant rTrxR1, NADPH fluorescence consumption, selenite substrate; AID 588453; 390,000 compounds, 1% hits; also: nearly all actives have a fitted effect of over 65% in size
#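 Rat TrxR1 (90 nM in the dispensed reagent) was pre-reduced with 400 uM NADPH for 5 min at room temperature, then incubated with compound for 15 min. After 400 uM selenite was added, NADPH fluorescence (Ex 340/Em 450 nm) was followed for 8 min.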
# Starred values were filed as active, the others as inactive; ? = inconclusive; / = no result shown; ! = not confirmed by another sample; [ ] = dose if it differs, or a comment. Calls follow the shape of the dose curve; as a rule, active = well fitted curve in the direction sought with a large enough effect; inconclusive = small, poorly fitted or top-dose-only effect, or another doubt; inactive = no such curve, though single readings can be large; an effect the other way counts as inactive or inconclusive. Unless noted, % is scaled to controls: 0 for no effect and ±100 for the full control effect; potency is read from the fitted curve at half-maximal effect.
SMILES,GLS inhibitor,Sfp inh,VDR inhibitor,TrxR1 substrate,KAT2A inh,rTrxR1 inhibitor
O=C(OC1Cc2c(O)cc(O)cc2OC1c1cc(O)c(O)c(O)c1-c1c(C2Oc3cc(O)cc(O)c3CC2O)cc(O)c(O)c1O)c1cc(O)c(O)c(O)c1 (stereo not drawn),/,40µM*,-14%,/,16µM*,/
O=c1oc2c(-c3ccc([N+](=O)[O-])cc3)cc(O)cc2s1,6%,40µM*,3%,-1%,?,9%
COc1ccc2[nH]c(C)c(CCN(Cc3cccs3)C(=S)Nc3cccc(F)c3)c2c1,7%,40µM*,-1%,-1%,?,-21%
COc1ccc(C(=S)N2CCCC2)cc1OC,1%,8%,2%,1%,-3%,4%
O=C(C=Cc1ccco1)c1ccco1,52%,/,-7%,13%[57.1 µM],/,14µM*
Cn1c(CNc2cccc(C(F)(F)F)c2)n[nH]c1=S,18%,-13%,-5%,1%,1%,-14%
O=C(NCc1ccccn1)c1cc2n(n1)C(C(F)(F)F)CC(c1ccco1)N2 (stereo not drawn),14%,13µM*,11%,3%,-4%,-50%
Cc1ccc(NC(=S)Nc2ccc3[nH]c(=O)[nH]c3c2)cc1,12%,?,?,-4%,-2%,-30%
O[C@H]1C[C@H](c2ccccc2)N(CC2CCCCC2)C[C@@H]1n1cc(-c2ccc(F)cc2)nn1,-6%,/,/,/,/,/
O=C(NC(=S)NNC(=O)c1cccs1)c1ccco1,16%,79µM*,6%,1%,-12%,-16%
Cc1ccc(-c2noc(-c3nnn(CC(=O)Nc4cc(Cl)ccc4C)c3N)n2)cc1,5%,/,4%,4%,4%,33%
CSCCC(NC(=O)c1ccccc1)C(=O)OCC(=O)Nc1ccc(C)c(Cl)c1 (stereo not drawn),-21%,22%,?,-10%,-16%,-5%
COc1ccc(NC(=O)C(C)N(C)Cc2ccc3ccccc3c2)cc1 (stereo not drawn),10%,-15%,-11%,-7%[57.1 µM],-5%,1%[57.1 µM]
O=C(Nc1ccc(F)cc1F)Nc1ccc(F)cc1F,-1%,18%,3%,2%[57.1 µM],0%,7%[57.1 µM]
O=C(O)c1cccc(-c2ccc(/C=c3/sc4nc5ccccc5n4c3=O)o2)c1,13µM*,?,-6%,0%,-16%,26%
Brc1ccc2nc(-c3ccco3)c(Cc3ccccc3)n2c1,-1%,/,/,/,/,/
COc1ccc(CC(=O)NNC(=O)CSc2nc(C)c(C)c(=O)[nH]2)cc1,2%,89µM*,0%,-6%[57.1 µM],1%,-7%[57.1 µM]
COc1ccc(-n2nc3c(c2NC(=O)COc2cccc(OC)c2)CS(=O)(=O)C3)cc1,-5%,50µM*,-24%,1%,-21%,-11%
Fc1ccc(/C=C2\CCCC3=C2NC(=S)NC3c2ccc(F)cc2)cc1 (stereo not drawn),/,45µM*,/,/,1%,/
COc1cc(/C=C(/C(=O)c2cccs2)c2nc3ccccc3[nH]2)ccc1O,19%,8%,?,-11%[57.1 µM],-18%,14µM*
COc1cccc(NC(=O)CSc2nnc(CNC(=O)c3ccco3)n2C)c1,-5%,/,9%,1%[57.1 µM],1%,4%[57.1 µM]
O=C(NCCCN1CCOCC1)c1ccc(/C=C2\Oc3ccccc3N(Cc3ccccc3F)C2=O)cc1,2%,-18%,2%,5%,-12%,26%
COc1ccccc1CNc1ccnc(-c2ccoc2)n1,/,?,?,/,-10%,/
CCOc1ccc(Nc2nc(Cc3nnc(SCC(=O)NC4CCCCC4)n3C)cs2)cc1,15%,-8%,0%,5%,-5%,9%
Cc1cc(=O)oc2cc(OCCCN3C(=O)c4ccccc4C3=O)ccc12,-2%,13%,-16%,7%,20%,15%
SMILES,GLS inhibitor,Sfp inh,VDR inhibitor,TrxR1 substrate,KAT2A inh,rTrxR1 inhibitor
C=CCCC1CN(Cc2ccco2)S(=O)(=O)c2c(F)cccc2O1 (stereo not drawn),0%,/,?,-3%,/,40µM*
CCOC(=O)Cc1ccc(NC(=O)N(C(C)C)C2CCN(C(C)=O)CC2)cc1,11%,/,10%,-2%,-11%,11%
O=C(CSc1oc(-c2ccco2)nc1S(=O)(=O)c1ccc(F)cc1)NCC1CCCO1 (stereo not drawn),-3%,-12%,-2%,5%,-5%,16µM*
CC(=O)N1CCc2c(sc(NC(=O)C3COc4ccccc4O3)c2C(N)=O)C1 (stereo not drawn),10%,32µM*,?,-2%,-33%,-16%
COC(=O)c1sc2ccccc2c1NC(=O)c1cccs1,9%,?,-3%,4%,1%,6%
CNc1oc(-c2ccc(C)cc2)nc1P(=O)(c1ccccc1)c1ccccc1,-1%,56µM*,10%,10%[57.1 µM],-29%,17%[57.1 µM]
CC1=NN(c2ccccc2)C(=O)/C1=C/C=C/c1ccccc1,-2%,-3%,?,12%,-7%,2%
Cc1nn(-c2ccccc2)c(Cl)c1/C=N/Nc1ccc(S(=O)(=O)Nc2ccccc2C(=O)O)cc1[N+](=O)[O-],1%,-21%,79µM*,0%[57.1 µM],?,-1%[57.1 µM]
CC(=O)OCOC(=O)CN(CC(=O)OCOC(C)=O)c1ccccc1OCCOc1ccccc1N(CC(=O)OCOC(C)=O)CC(=O)OCOC(C)=O,/,89µM*,1%,/,1%,/
Cc1cc(C)n(C(=O)Cc2cn3ccsc3n2)n1,-5%,89µM*,5%,-4%,-2%,3%
NC(=O)c1c(N)sc(=S)n1-c1ccccc1,-10%,6%,-25%,-10%,-5%,-3%
C[C@@H]1CN([C@@H](C)CO)S(=O)(=O)c2ccc(Br)cc2O[C@@H]1CN(C)C(=O)c1ccncc1,-3%,/,/,/,/,/
Cc1cccc(-n2cc[nH]c2=S)c1,13%,56µM*,-6%,3%[57.1 µM],-1%,-6%[57.1 µM]
CN(C)/C=C1\NC(=S)N(c2ccc(Cl)cc2)C1=O,0%,32µM*,1%,-4%[57.1 µM],-3%,-8%[57.1 µM]
CN(Cc1ccc(Cl)c(Cl)c1)C(=O)c1[nH]c(C(F)(F)F)nc1-c1ccccc1,10%,/,/,/,/,/
CCOC(=O)c1sc(=NC(=O)c2ccc(F)cc2)n(C)c1C,3%,15%,-10%,8%,-6%,13%
O=C(CN1C(=O)CSC1=O)N1CCCCC1,11%,24%,-4%,-3%,-4%,-8%
CCCn1c2ccccc2c2cnn(CC(=O)NCCc3ccccc3)c(=O)c21,2%,/,10%,-1%[57.1 µM],-2%,7%[57.1 µM]
O=C1NN(c2ccccc2)C(=O)/C1=C/c1coc2ccccc2c1=O,-3%,-6%,40µM*,7%,-5%,?
CCOc1ccc(CC(=O)Nc2sc(Cc3ccccc3)cc2C(N)=O)cc1OCC,-4%,28µM*,?,-2%,-1%,-6%
Cc1ccc(Nc2nnc(-c3ccc(C)c(S(=O)(=O)N4CCN(C)CC4)c3)c3ccccc23)cc1,18%,/,-8%,0%,-11%,23%
COc1ccc(C(NC(=O)/C=C/c2ccco2)c2ccc(OC)c(OC)c2)cc1OC,-10%,20µM*,-21%,-8%,24%,4.5µM*

# Source: PubChem BioAssay
